In ChEMBL document CHEMBL3988442, “University of Dundee, Small-Polar-MMV Screening Library” (2021):

target: T1, Proteasome subunit beta (Trypanosoma cruzi) (UniProt O96673); assay: Trypanosoma cruzi proteasome chymotrypsin-like activity (TcProtChymo) assay.; type: functional; design: scale not given: in the data most compounds retested in dose-response had high values; conditions: 9.37 µM
T1 sequence (whole entry): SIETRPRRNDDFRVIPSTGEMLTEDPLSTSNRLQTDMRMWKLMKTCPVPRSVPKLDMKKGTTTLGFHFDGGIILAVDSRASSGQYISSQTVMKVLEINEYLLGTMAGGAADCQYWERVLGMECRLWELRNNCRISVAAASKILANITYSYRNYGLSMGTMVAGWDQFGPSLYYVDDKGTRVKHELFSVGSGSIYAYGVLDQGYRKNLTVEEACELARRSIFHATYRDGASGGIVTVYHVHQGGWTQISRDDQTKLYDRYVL

| Structure (SMILES) | Percent Effect |
| --- | --- |
| O=C(c1cnccn1)N1CCOCC2(CCN(C3CCOCC3)C2)C1 (stereo not given) | 19.4% |
| CC(C)OCc1ncn2c1CN(Cc1cccs1)CCC2 | 9.04% |
| O=C(CCN1CCC(C(=O)c2cc(F)ccc2F)CC1)NC1CC1 | 12.4% |
| CCCC(NC(=O)c1cc(C)ccc1C)c1nnn[nH]1 (stereo not given) | 11.7% |
| Cc1ncc(CNC(=O)CCOc2ccccc2)c(C2CCCN2C)n1 (stereo not given) | 6.08% |
| CCCc1noc(CCC(=O)N2CCCC2c2noc(C3CC3)n2)n1 (stereo not given) | -1.56% |
| CCn1ccnc1CN1CCN(CCOc2ccccc2OC)CC1 | 8.19% |
| COc1ccc(CN2CCn3cc(CN4CCCCC4)nc3C2)cc1 | 10.3% |
| N#CC1(C(=O)N2CCN(Cc3ccon3)CC2)CCC1 | 1.56% |
| CN1CCOC(CNCc2coc(-c3ccccc3)n2)C1 (stereo not given) | 8.6% |
| O=C(C1=CC2(CCNCC2)c2ccccc21)N1CCCC1 | 7.52% |
| COc1ccc(CCN2CCCC2Cn2nc(C)nc2C)cc1 (stereo not given) | 6.31% |
| Cc1ccc(NC(=O)NCCCc2n[nH]c(N)c2C#N)cc1 | 13.5% |
| Cc1cc(C)cc(NC(=O)CN2CCCC(n3cncn3)C2)c1 (stereo not given) | 1.44% |
| CC(CNc1cncc(-n2cccn2)n1)N(C)c1ccccc1 (stereo not given) | 1.52% |
| CCC(C)(C)NC(=O)CN(C)C(c1cccc(F)c1)c1ccccn1 (stereo not given) | 0.845% |
| O=C(C1CCOCC1)N1CCC2(CC1)CC(Oc1ccccc1)CO2 (stereo not given) | 7.28% |
| CCOc1cc(C(=O)N2CCCC(c3noc(C)n3)C2)ccn1 (stereo not given) | 2.12% |
| O=C1[C@@H]2CCN(Cc3ccoc3)C[C@@H]2OCCN1Cc1cccnc1 | 11.4% |
| Cc1cc(C)n(CC2CCCN2C(=O)CCCc2ccccn2)n1 (stereo not given) | 10.9% |

| Structure (SMILES) | Percent Effect |
| --- | --- |
| O=C(Nc1nc2c(s1)CCC2)c1cccnc1N1CCOCC1 | 4.7% |
| Cc1ncsc1C(=O)NC1CCN(Cc2cccnc2)CC1 | 7.94% |
| CCN1CCN(c2ncc(-c3cc(C)no3)c(-c3ccc(C)s3)n2)CC1 | 2.18% |
| COc1ccc(C2CCCN2C(=O)NCCNc2ncccn2)cc1 (stereo not given) | 19.3% |
| COCCN1C(=O)C[C@H]2[C@H]1CCN2Cc1ccc(OC)cc1 | 13.5% |
| O=C(NCCc1cccs1)[C@H]1CO[C@H]2CCNC[C@H]2C1 | 19.4% |
| Cc1cnn(CCNCc2ccc(OCc3csc(C)n3)cc2)c1 | 8.54% |
| O=C(CN1CCCC(O)C1)NC(=O)NCc1cccs1 (stereo not given) | 11.8% |
| Cc1cc(C[S+]([O-])CC(=O)Nc2c(C)cccc2C)no1 (stereo not given) | 2.03% |
| COCCN1CCC2(CC1)CC(COC)N(c1ncccn1)C2 (stereo not given) | 7.99% |
| Cc1noc([C@H]2C[C@H]3OCC[C@H]3N(S(=O)(=O)C3CC3)C2)n1 | 16.7% |
| O=C(Cc1cccc(F)c1)NCCNCc1ccco1 | 7.09% |
| CC(=O)Nc1cccc(C(=O)Nc2cnc3n2CCCC3)c1 | 6.14% |
| Cc1nc(C)n(CC2CCCN2CC(=O)NCc2ccco2)n1 (stereo not given) | 13.8% |
| O=C(c1n[nH]c2ccccc12)N1CCCC1c1noc(C2CC2)n1 (stereo not given) | 1.39% |
| Cn1cc(N2CCCC(NCc3cccc4c3OCCCO4)C2)cn1 (stereo not given) | 0.721% |
| CC(C)c1noc(C(C)N2CCN(CCN3CCCC3=O)CC2)n1 (stereo not given) | -1.62% |
| Cc1cc(S(=O)(=O)N2CCCc3ccc(F)cc32)sc1C(=O)O | 1.74% |
| Cc1nc(C2CCCN2CCCNS(C)(=O)=O)no1 (stereo not given) | 20.4% |
| Cc1ncsc1CN1CC[C@H]2OCC[C@@]2(C(=O)NC(C)C)C1 | 0.87% |
